Source: PubChem (National Center for Advancing Translational Sciences (NCATS))
The list is not random: actives were taken first. Their share in the collection is about 7.4%.
Rab9 promoter act = activates the Rab9 promoter. Huh7 Rab9 promoter-luciferase reporter, luminescence, 24 h. Potency, µM (series often up to 9.22 µM), usual class: activators. 320,000 compounds, 2.8% hits; also: nearly all actives have a fitted effect of over 60% in size
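Promoter activation is measured as luciferase luminescence in Huh7 cells stably transfected with a Rab9 promoter–luciferase construct, following 24 h compound exposure at 37 °C and 10 min reagent incubation at ambient temperature.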
ELG1 genotoxic = genotoxicity induction in ELG1-luciferase HEK293T cells; HEK293T ELG1-luciferase reporter, luminescence, 16 h; Potency, µM (titrated, usually from 46 µM), usual class: activators; 330,000 compounds, 1.3% hits; also: nearly all actives have a fitted effect of over 60% in size
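Step 1: seed 2,000 HEK293T ELG1-luciferase cells per well. Step 2: add compound or DMSO, incubate 16 hr at 37 °C. Step 3: ONE-Glo, 30 min at room temperature, read luminescence.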
p53 reactivation = mutant p53 re-activation in reporter cells; H1299 p53-A138V BP100-luciferase reporter, luminescence, 24 h; Potency, µM (doses to about 92.2 µM), most hits filed as activators; 320,000 compounds, 0.063% hits; AID 504706; also: nearly all actives have a fitted effect of over 45% in size
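H1299 (p53-null), stable ts p53-A138V + BP100-Luc; 1000 cells/well, Opti-MEM/10% FBS; cpd 4 pt, 1:5; 24 h, 37 deg C, 5% CO2; detection reagent 10 min RT; luminescence.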
SMN2 splice enh = enhancers of SMN2 splice variant expression. HEK293 SMN2-luciferase splicing reporter, luminescence, 30-36 h. 210,000 compounds, 2.8% hits. Potency, µM (top dose mostly 46.1 µM), usual class: activators; also: nearly all actives have a fitted effect of over 55% in size
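qHTS luciferase splicing reporter: luminescence rises when SMN2 exon 7 is included in transfected HEK293 cells. Compound exposure lasted 30-36 h at 37C, with 4.5 mM final sodium butyrate as control, followed by a ONE-Glo read.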
NPC1 prom act = NPC1 promoter activation; Huh7 NPC1 promoter luciferase reporter, 24 h; Potency, µM (doses to about 9.22 µM), most hits filed as activators; 320,000 compounds, 2.4% hits; also: nearly all actives have a fitted effect of over 60% in size
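Huh7 reporter cells (NPC1 promoter driving luciferase) are dosed with compound for 24 h at 37 °C, 5% CO2; luciferase detection reagent is then added and luminescence measured after 10 min at ambient temperature.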
FLuc counter = inhibits or activates purified firefly luciferase, miR-21 counter-screen; P08659; purified FLuc, Km substrates, luminescence inhibition; 360,000 compounds, 6.9% hits; Potency, µM (titrated, usually from 57.5 µM), hits mostly inhibitors; also: nearly all actives have a fitted effect of over 55% in size
Target sequence (P08659 whole entry, looked up): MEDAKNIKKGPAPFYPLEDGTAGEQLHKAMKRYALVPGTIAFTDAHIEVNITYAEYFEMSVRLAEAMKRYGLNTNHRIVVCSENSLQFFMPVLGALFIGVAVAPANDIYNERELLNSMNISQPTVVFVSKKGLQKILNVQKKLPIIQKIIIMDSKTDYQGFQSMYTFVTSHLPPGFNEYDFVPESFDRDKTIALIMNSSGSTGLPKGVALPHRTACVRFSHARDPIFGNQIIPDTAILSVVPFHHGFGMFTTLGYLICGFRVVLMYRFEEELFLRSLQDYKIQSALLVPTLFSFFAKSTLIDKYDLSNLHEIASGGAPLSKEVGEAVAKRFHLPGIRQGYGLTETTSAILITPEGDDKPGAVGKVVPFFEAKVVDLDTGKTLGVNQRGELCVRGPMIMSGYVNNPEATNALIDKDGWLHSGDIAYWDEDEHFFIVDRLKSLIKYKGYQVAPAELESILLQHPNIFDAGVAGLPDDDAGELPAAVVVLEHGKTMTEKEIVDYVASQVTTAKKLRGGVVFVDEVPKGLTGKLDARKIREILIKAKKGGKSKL
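Purified P. pyralis luciferase (10nM final) with 10uM D-luciferin and 10uM ATP (Km levels) in 50mM Tris acetate pH 7.5, 10mM Mg acetate, 0.01% Tween-20, 0.05% BSA; qHTS 6-point titration, ~60 µM downward; luminescence read.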
Numbers stand for hits. Calls follow the shape of the dose curve; as a rule, active = well fitted curve in the direction sought with a large enough effect; inconclusive = small, poorly fitted or top-dose-only effect, or another doubt; inactive = no such curve, though single readings can be large; an effect the other way counts as inactive or inconclusive.

Screening S=c1[nH]c2cc(-c3ccccc3)ccc2o1 returned Rab9 promoter act inactive, ELG1 genotoxic inactive, p53 reactivation inconclusive, NPC1 prom act inactive and FLuc counter 21µM.
COc1ccc(NC(=S)N2CCC(C(=O)c3ccc(OC)cc3)CC2)cc1 was read as Rab9 promoter act inactive, ELG1 genotoxic inactive, p53 reactivation inactive, NPC1 prom act inactive and FLuc counter 12µM.
Screening O=c1c2cc([N+](=O)[O-])cc([N+](=O)[O-])c2[nH]n1-c1ccccc1 returned Rab9 promoter act inactive, ELG1 genotoxic inactive, p53 reactivation inactive, NPC1 prom act inactive and FLuc counter 11µM.
O=C1C=C(c2ccccc2C(F)(F)F)C[C@@H](c2ccc3c(c2)OCO3)C1 was read as Rab9 promoter act inactive, ELG1 genotoxic inactive, p53 reactivation inactive, NPC1 prom act inactive and FLuc counter inactive.
CC(=O)N1CCN(c2ccc(NC(=O)c3ccco3)cc2)CC1 was read as Rab9 promoter act inconclusive, ELG1 genotoxic inconclusive, p53 reactivation inconclusive, NPC1 prom act inconclusive and FLuc counter 16.9µM.
`O=C(NNC(=O)C12CC3CC(CC(C3)C1)C2)c1csc(N2CCOCC2)n1` gave Rab9 promoter act inactive, ELG1 genotoxic inactive, p53 reactivation inactive, NPC1 prom act inactive and FLuc counter inconclusive.
`Clc1cccc(CSc2nc3ccncc3[nH]2)c1` gave Rab9 promoter act inconclusive, ELG1 genotoxic inconclusive, p53 reactivation inconclusive, SMN2 splice enh inactive, NPC1 prom act inactive and FLuc counter inconclusive.
Screening c1ccc2c(c1)nc(Nc1ccc(N3CCCCC3)cc1)c1nncn12 returned Rab9 promoter act inactive, ELG1 genotoxic inactive, p53 reactivation inactive, NPC1 prom act inactive and FLuc counter 4.78µM.
For COc1cccc(-c2nc(-c3ccncc3)no2)c1 the results were Rab9 promoter act 1.4µM, ELG1 genotoxic inconclusive, p53 reactivation inconclusive, NPC1 prom act 2.8µM and FLuc counter 5.4µM.
For CCOC(=O)CSc1nc2cccnc2n1C the results were Rab9 promoter act inactive, ELG1 genotoxic inactive, p53 reactivation inactive, SMN2 splice enh inactive, NPC1 prom act inactive and FLuc counter inactive.
`CCc1ccccc1N(C)S(=O)(=O)c1ccc(-c2cc(C)no2)s1` gave Rab9 promoter act inactive, ELG1 genotoxic inactive, p53 reactivation inactive, NPC1 prom act inactive and FLuc counter inactive.
O=C(CSCc1cc(=O)n2ccsc2n1)Nc1ccccc1 was read as Rab9 promoter act inactive, ELG1 genotoxic inactive, p53 reactivation inactive, NPC1 prom act inactive and FLuc counter inactive.
Screening O=C(OCC(=O)N1CCN(C(=O)c2ccco2)CC1)c1cc(-c2cccc(Br)c2)nc2ccccc12 returned Rab9 promoter act inactive, ELG1 genotoxic inactive, p53 reactivation inactive, SMN2 splice enh inactive, NPC1 prom act inactive and FLuc counter 9.5µM.
COc1ccc(-c2nn(-c3ccccc3)cc2N)cc1 was read as Rab9 promoter act 2.82µM, ELG1 genotoxic inconclusive, p53 reactivation inconclusive, SMN2 splice enh 14.1µM, NPC1 prom act 3.55µM and FLuc counter 10.7µM.
Screening O=C(Nc1ccc(Br)cc1)Nc1nc2c(s1)CCCCCC2 returned FLuc counter inactive.
Screening O=C(CSc1nc2ccccc2n1-c1ccccc1)Nc1ncc(Cl)cc1Cl returned Rab9 promoter act inactive, ELG1 genotoxic inactive, p53 reactivation inactive, SMN2 splice enh 4.47µM, NPC1 prom act inactive and FLuc counter inactive.
CC(/C=C/c1ccccc1F)=N\NC(=O)c1ccccc1 was read as Rab9 promoter act 3.2µM, ELG1 genotoxic inconclusive, p53 reactivation inconclusive, SMN2 splice enh 16µM, NPC1 prom act inconclusive and FLuc counter 17µM.
`COc1cccc(NC(=O)N2CCN(c3cccc(C)c3C)CC2)c1` gave Rab9 promoter act inactive, ELG1 genotoxic inconclusive, p53 reactivation inactive, SMN2 splice enh inactive, NPC1 prom act inactive and FLuc counter 15µM.
For Nc1ccccc1-c1nc2ccccc2[nH]1 the results were Rab9 promoter act 6.3µM, ELG1 genotoxic 10µM, p53 reactivation inconclusive, SMN2 splice enh inconclusive, NPC1 prom act 4µM and FLuc counter 12µM.
N/C(Cc1ccc(Cl)cc1)=N\OC(=O)c1ccccc1 was read as Rab9 promoter act inactive, ELG1 genotoxic inactive, p53 reactivation inactive, SMN2 splice enh inactive, NPC1 prom act inactive and FLuc counter inconclusive.
For Cc1ccc2c(CC(=O)Nc3ccc(N4CCN(C)CC4)cc3C)coc2c1 the results were Rab9 promoter act inactive, ELG1 genotoxic inactive, p53 reactivation inactive, SMN2 splice enh inactive, NPC1 prom act inconclusive and FLuc counter 8.5µM.
O=C(Nc1cccc(Cl)c1)Nc1csc([N+](=O)[O-])c1 was read as Rab9 promoter act inactive, ELG1 genotoxic inactive, p53 reactivation inactive, NPC1 prom act inactive and FLuc counter 19µM.
CCOC(=O)c1cnc2nc(NCc3ccc(OCc4ccccc4)cc3)[nH]n2c1=O was read as Rab9 promoter act inactive, ELG1 genotoxic inactive, p53 reactivation inactive, SMN2 splice enh inactive, NPC1 prom act inactive and FLuc counter 11µM.
Screening CC(=O)N1N=C(c2ccc(Cl)cc2)OC1c1ccc(C(C)C)cc1 (centres undefined) returned Rab9 promoter act inactive, ELG1 genotoxic inconclusive, p53 reactivation inactive, SMN2 splice enh inactive, NPC1 prom act inactive and FLuc counter 12µM.
For CS(=O)(=O)c1cccc(C(=O)Nc2ccc(-c3nc4ccccc4[nH]3)cc2)c1 the results were Rab9 promoter act inactive, ELG1 genotoxic inactive, p53 reactivation inactive, NPC1 prom act inactive and FLuc counter inactive.
`CC1=C/C(=C\c2ccc3c(c2)OCO3)C(=O)S1` gave Rab9 promoter act inactive, ELG1 genotoxic inactive, p53 reactivation inactive, SMN2 splice enh inactive, NPC1 prom act inactive and FLuc counter 19µM.
Cc1ccc(C(=O)Nc2cccc(C(=O)O)c2)cc1S(=O)(=O)N1CCCC1 was read as SMN2 splice enh 11µM and FLuc counter 0.095µM.
Screening C/C(=N\NC(=O)C1CCCC1)c1ccc(Cl)cc1Cl returned Rab9 promoter act inactive, ELG1 genotoxic inactive, p53 reactivation inactive, NPC1 prom act inactive and FLuc counter inactive.
Screening COc1ccc(CC(=O)O/N=C(\N)c2ccccn2)cc1OC returned Rab9 promoter act inactive, ELG1 genotoxic inactive, p53 reactivation inactive, NPC1 prom act inactive and FLuc counter inactive.
Screening N#Cc1cccc(-c2nc3cnc(Nc4ccccc4)nc3n(C[C@H]3CCCO3)c2=O)c1 returned SMN2 splice enh inactive.
Screening O=C(CC(=O)Nc1ccc(Cl)cc1)N/N=C\c1cccc(F)c1 returned Rab9 promoter act inactive, ELG1 genotoxic inactive, p53 reactivation inactive, NPC1 prom act inactive and FLuc counter inactive.
COc1ccc(OC)c2nc(-c3ccc4c(c3)OCO4)ccc12 was read as Rab9 promoter act 1.4µM, ELG1 genotoxic 4.6µM, p53 reactivation inconclusive, NPC1 prom act 1.4µM and FLuc counter 1.9µM.
